The source of these data is the supplement of paper PMC13094657.

± gives the standard deviation of the averaged measurements.

For the experiment, the system named is MDA-MB-231. The experiment can be described thus: kynurenine production, fold change vs DMSO IFNg/TNF control; higher = more kynurenine produced (less inhibition). The conditions noted are these: pre-treatment time: 18 h then 24 h IFNg/TNF. The method in brief:
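In 96-well plates, MDA-MB-231 cells (7 × 10^4/well) were given 24 h to settle, pre-treated for 18 h with each natural product in 0.1% DMSO, and stimulated for 24 h with IFNγ (1 U/ml) and TNF (6.25 ng/ml) at 37°C. Supernatants were processed with trichloroacetic acid and p-dimethylaminobenzaldehyde and read at 492 nm against 0–100 μM standards. In the first screening round, kynurenine production, as fold change over same-plate cytokine-stimulated vehicle wells, was averaged over duplicate plates.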
With `C=C1C[C@@]23CC[C@H]4[C@@](C)(CCC[C@@]4(C)C(=O)O[C@@H]4O[C@H](CO)[C@@H](O)[C@H](O[C@@H]5O[C@H](CO)[C@@H](O)[C@H](O)[C@H]5O)[C@H]4O[C@@H]4O[C@H](CO)[C@@H](O)[C@H](O)[C@H]4O)[C@@H]2CC[C@]1(O[C@@H]1O[C@H](CO)[C@@H](O)[C@H](O[C@@H]2O[C@H](CO)[C@@H](O)[C@H](O)[C@H]2O)[C@H]1O[C@@H]1O[C@H](CO)[C@@H](O)[C@H](O)[C@H]1O)C3` [Rebaudioside M] (compound dose: 10 uM), the kynurenine production stood at 0.742 ± 0.12.
Then `C[C@]12C[C@@H](O)[C@@H]3C[C@@]1(O[C@@H]1O[C@H](CO)[C@@H](O)[C@H](O)[C@H]1O)[C@@]3(COC(=O)c1ccccc1)C(=O)O2` [Albiflorin] (compound dose: 10 uM), with 0.908 ± 0.031; and `COC(=O)[C@@]1(C)CC[C@]2(C(=O)O)CC[C@]3(C)C(=CC[C@@H]4[C@@]5(C)C[C@H](O)[C@H](O)[C@@](C)(CO)[C@@H]5CC[C@]43C)[C@@H]2C1` [Phytolaccagenin] (compound dose: 10 uM), with 0.875 ± 0.095.
Turning to `C=C1C[C@@]23CC[C@H]4[C@@](C)(CCC[C@@]4(C)C(=O)O[C@@H]4O[C@H](CO)[C@@H](O)[C@H](O)[C@H]4O)[C@@H]2CC[C@]1(O[C@@H]1O[C@H](CO)[C@@H](O)[C@H](O)[C@H]1O[C@@H]1O[C@H](CO)[C@@H](O)[C@H](O)[C@H]1O)C3` [Stevioside] (compound dose: 10 uM), the kynurenine production worked out at 0.959 ± 0.14.
Take `C[C@H](CC[C@@H](O)C(C)(C)O)[C@H]1CC[C@@]2(C)[C@@H]3CC=C4[C@@H](CC[C@H](O[C@@H]5O[C@H](CO)[C@@H](O)[C@H](O)[C@H]5O)C4(C)C)[C@]3(C)[C@H](O)C[C@]12C` [Mogroside I E1] (compound dose: 10 uM): the kynurenine production stood at 0.981 ± 0.35.
Then `CC1(C(=O)O)CCC2(C)CCC3(C)C(=CC(=O)C4C5(C)CCC(O)C(C)(C)C5CCC43C)C2C1` (stereo not drawn) [18β-Glycyrrhetinic acid] (compound dose: 10 uM), with 1.09 ± 0.18; and `C[C@H](CC[C@@H](O[C@@H]1O[C@H](CO)[C@@H](O)[C@H](O)[C@H]1O)C(C)(C)O)[C@H]1CC[C@@]2(C)[C@@H]3CC=C4[C@@H](CC[C@H](O)C4(C)C)[C@]3(C)[C@H](O)C[C@]12C` [Mogroside I A1] (compound dose: 10 uM), with 0.921 ± 0.21.
For `CC1(C)CC[C@]2(C(=O)O)[C@H](O)C[C@]3(C)C(=CC[C@@H]4[C@@]5(C)CC[C@H](O)[C@@](C)(C=O)[C@@H]5CC[C@]43C)[C@@H]2C1` [Quillaic acid] (compound dose: 10 uM), the kynurenine production worked out at 1.11 ± 0.018.
For `C[C@@H]1C[C@@H]2O[C@@]3(O[C@@H]2C(C)(C)O)[C@H](O)[C@@]2(C)[C@@H]4CC[C@H]5C(C)(C)[C@@H](O)CC[C@@]56C[C@@]46CC[C@]2(C)[C@@H]13` [Cimigenol] (compound dose: 10 uM), the kynurenine production was 0.778 ± 0.31.
For `C[C@@]12C[C@@]3(O)O[C@@H](O1)[C@]1(COC(=O)c4ccccc4)[C@@H]3C[C@]12O[C@@H]1O[C@H](COC(=O)c2ccccc2)[C@@H](O)[C@H](O)[C@H]1O` [Benzoylpaeoniflorin] (compound dose: 10 uM) the value was 0.893 ± 0.11; for `C[C@@H]1O[C@@H](O[C@H]2[C@H](OC(=O)[C@]34CCC(C)(C)C[C@H]3C3=CC[C@@H]5[C@@]6(C)C[C@H](O)[C@H](O[C@@H]7O[C@H](CO)[C@@H](O)[C@H](O)[C@H]7O)C(CO)(CO)[C@@H]6CC[C@@]5(C)[C@]3(C)C[C@H]4O)OC[C@H](O)[C@@H]2O)[C@H](O)[C@H](O)[C@H]1O[C@@H]1OC[C@@H](O)[C@H](O)[C@H]1O` [Deapioplatycodin D] (compound dose: 10 uM), 0.643 ± 0.13.
Take `CC(=O)O[C@]12C[C@H](C)[C@H](OC(=O)/C=C/c3ccccc3)[C@@H]1/C=C(/CO)CC[C@H]1[C@@H](/C=C(\C)C2=O)C1(C)C` [Euphorbia factor L22] (compound dose: 10 uM): the kynurenine production stood at 0.964 ± 0.092.
Take `C[C@@H]1O[C@@H](O[C@H]2[C@H](O[C@H]3CC[C@]4(C)[C@H]5CC=C6[C@@H]7CC(C)(C)CC[C@]7(C(=O)O)CC[C@@]6(C)[C@]5(C)CC[C@H]4C3(C)C)OC[C@H](O[C@@H]3O[C@H](CO)[C@@H](O)[C@H](O)[C@H]3O)[C@@H]2O)[C@H](O)[C@H](O)[C@H]1O` [Hederacolchiside A1] (compound dose: 10 uM): the kynurenine production is 0.396 ± 0.15.
With `Cc1cc(O)cc(O[C@@H]2O[C@H](CO)[C@@H](O)[C@H](O)[C@H]2O)c1` [Orcinol glucoside] (compound dose: 10 uM), the kynurenine production came to 0.821 ± 0.095.
For `CO[C@@H]1C=C2[C@@H]3CC(C)(C)CC[C@]3(CO)[C@H](O)C[C@@]2(C)[C@]2(C)CC[C@H]3[C@](C)(CO)[C@@H](O[C@@H]4O[C@H](C)[C@H](O)[C@H](O[C@@H]5O[C@H](CO)[C@@H](O)[C@H](O)[C@H]5O)[C@H]4O)CC[C@]3(C)[C@@H]12` [Saikosaponin B4] (compound dose: 10 uM) the value was 0.923 ± 0.21.
As for `C[C@@H]1O[C@@H](O[C@H]2[C@H](O[C@H]3CC[C@@]4(C)[C@@H](CC[C@]5(C)[C@@H]4CC=C4[C@@H]6CC(C)(C)CC[C@]6(C(=O)O[C@@H]6O[C@H](CO[C@@H]7O[C@H](CO)[C@@H](O[C@@H]8O[C@@H](C)[C@H](O)[C@@H](O)[C@H]8O)[C@H](O)[C@H]7O)[C@@H](O)[C@H](O)[C@H]6O)CC[C@]45C)[C@]3(C)CO)OC[C@H](O)[C@@H]2O)[C@H](O)[C@H](O)[C@H]1O` [Hederacoside C] (compound dose: 10 uM), the kynurenine production worked out at 1.25 ± 0.18.
Then `CC1(C)C2CC=C(C=O)C1C2` (single isomer, unassigned; (-)) [(-)-Myrtenal] (compound dose: 10 uM), with 0.941 ± 0.084; and `C=C1C(=O)O[C@@H]2[C@H]3C(C)=CC[C@@]34O[C@@]4(C)CC[C@@H]12` [Arglabin] (compound dose: 10 uM), with 0.822 ± 0.039.
For `Cc1ccc(C(C)C)cc1O` [Carvacrol] (compound dose: 10 uM) the value was 0.855 ± 0.035; for `CC1CCC2(O)C(C)(C)C3CCC2(C)C1C3` (stereo not drawn) [Patchouli alcohol] (compound dose: 10 uM), 1.04 ± 0.064.
`C[C@@H]1O[C@@H](O[C@H]2[C@H](O[C@H]3CC[C@@]4(C)[C@@H](CC[C@]5(C)[C@@H]4CC=C4[C@@H]6CC(C)(C)CC[C@]6(C(=O)O)CC[C@]45C)[C@]3(C)CO)OC[C@H](O[C@@H]3O[C@H](CO)[C@@H](O)[C@H](O)[C@H]3O)[C@@H]2O)[C@H](O)[C@H](O)[C@H]1O` [Pulsatilla saponin D] (compound dose: 10 uM): the kynurenine production was 0.141 ± 0.07.
In the case of `OC[C@H]1O[C@@H](O[C@@H]2OC=C[C@H]3[C@H](O)[C@@H]4O[C@]4(CO)[C@@H]23)[C@H](O)[C@@H](O)[C@@H]1O` [Catalpol] (compound dose: 10 uM), the kynurenine production was determined as 0.704 ± 0.58.
As for `C/C=C1\C(=O)C[C@H]2[C@@H]3CCC4=CC(=O)CC[C@]4(C)[C@H]3CC[C@]12C` [Guggulsterone] (compound dose: 10 uM), the kynurenine production turned out to be 0.324 ± 0.043.
`C=C1C(=O)O[C@@H]2C[C@@]3(C)CCC[C@H](C)C3=C[C@H]12` [Alantolactone] (compound dose: 10 uM): the kynurenine production was 0.0823 ± 0.017.
`C=C1C(=O)O[C@@H]2/C=C(\C)CC/C=C(\C)CC[C@@H]12` [Costunolide] (compound dose: 10 uM): the kynurenine production was determined as 0.474 ± 0.063.
On to `COc1ccc(C[C@H]2COC(=O)[C@]2(O)Cc2ccc(O[C@@H]3O[C@H](CO)[C@@H](O)[C@H](O)[C@H]3O)c(OC)c2)cc1OC` [Tracheloside] (compound dose: 10 uM), for which the kynurenine production was 0.824 ± 0.11.
For `CN1CCC[C@H]1c1cccnc1` [(-)-nicotine] (compound dose: 10 uM) the value was 1.04 ± 0.11; for `O=c1c(O)c(-c2ccc(O)cc2)oc2cc(O)cc(O)c12` [Kaempferol] (compound dose: 10 uM), 0.672 ± 0.023; for `CC(/C=C/C=C(\C)C(=O)O[C@@H]1O[C@H](CO)[C@@H](O)[C@H](O)[C@H]1O)=C\C=C\C=C(C)\C=C\C=C(/C)C(=O)O[C@@H]1O[C@H](CO[C@@H]2O[C@H](CO)[C@@H](O)[C@H](O)[C@H]2O)[C@@H](O)[C@H](O)[C@H]1O` [Crocin II] (compound dose: 10 uM), 0.907 ± 0.13.
For `COc1cc2c(=O)c3c(O)c([C@@H]4O[C@H](CO[C@@H]5OC[C@](O)(CO)[C@H]5O)[C@@H](O)[C@H](O)[C@H]4O)c(O)cc3oc2cc1O` [Polygalaxanthone III] (compound dose: 10 uM), the kynurenine production was 1.01 ± 0.037.
In the case of `CC(C)=CCC[C@](C)(O)[C@@H]1CC=C(C)CC1` [alpha-Bisabolol] (compound dose: 10 uM), the kynurenine production was determined as 0.79 ± 0.15.
For the compound `CC1=CC[C@@](O)(C(C)C)CC1` [Terpinen-4-ol] (compound dose: 10 uM), the kynurenine production was 0.984 ± 0.17.
On to `C/C1=C\[C@@H]2[C@H](CC/C(C)=C/CC(=O)/C(C)=C/CC1)C2(C)C` [5-ketocasbene/9-ketocasbene] (compound dose: 10 uM), for which the kynurenine production was found to be 1.03 ± 0.12.
As for `CC12CCC(C1)C(C)(C)C2=O` (single isomer, unassigned; (-)) [(-)-Fenchone] (compound dose: 10 uM), the kynurenine production was 0.955 ± 0.13.
For `O=c1ccn2c(n1)O[C@H]1[C@H](O)[C@@H](CO)O[C@H]12` [2,2'-Anhydrouridine] (compound dose: 10 uM), the kynurenine production was 0.923 ± 0.092.
For the compound `COc1ccc(-c2coc3cc(O)ccc3c2=O)cc1` [Formononetin] (compound dose: 10 uM), the kynurenine production amounted to 0.873 ± 0.0092.
For `C=C(C)[C@@H]1CC[C@]2(C(=O)O[C@@H]3O[C@H](CO[C@@H]4O[C@H](CO)[C@@H](O[C@@H]5O[C@@H](C)[C@H](O)[C@@H](O)[C@H]5O)[C@H](O)[C@H]4O)[C@@H](O)[C@H](O)[C@H]3O)CC[C@]3(C)[C@H](CC[C@@H]4[C@@]5(C)CC[C@H](O[C@@H]6OC[C@H](O)[C@H](O)[C@H]6O[C@@H]6O[C@@H](C)[C@H](O)[C@@H](O)[C@H]6O)[C@@](C)(CO)[C@@H]5CC[C@]43C)[C@@H]12` [Pulchinenoside C] (compound dose: 10 uM) the value was 1.03 ± 0.18; for `CC1=C[C@H]2[C@@H](CC1)[C@H](C)CC[C@H]2[C@@H](C)C(=O)O` [Dihydroartemisinic acid] (compound dose: 10 uM), 0.998 ± 0.035.
